# Results: PubChem BioAssay AID504377 (National Center for Advancing Translational Sciences (NCATS), 2011)
# Calls of active or inactive are those of the source. The rule behind the calls is not given here.
# Assay: Immunofluorescence assay for phosphorylation of ATM-targeted proteins for Identifying a Potential Treatment of Ataxia-Telangiectasia: SAR for Probe
# Conditions: F2111 A-T fibroblasts, KAP-1 pS824 immunofluorescence, NCS
# Text: NIH Chemical Genomics Center [NCGC] NIH Molecular Libraries Probe Centers Network [MLPCN] MLPCN Grant: MH089030-01 Assay Submitter (PI): Wei Zheng and Yosef Shiloh Ataxia-telangiectasia (A-T) is a devastating and progressive disease for which, there is no cure. Although A-T is a multisystem disease, it is stereotyped characterized by its neurological symptoms such as truncal ataxia, due to cerebellar cortical degeneration of the Purkinje and granule cells. Other symptoms of A-T are telangiectasias (dilated blood vessels), primary immunodeficiency, marked sensitivity to ionizing radiation (IR), chromosomal instability and predisposition to cancer. The underlying genetic cause of A-T is null mutations in the ATM (A-T mutated) gene. ATM is a nuclear serine/threonine kinase that functions as a master regulator of the cellular responses to double strand breaks (DSBs) in the DNA. Upon activation by DSBs, ATM phosphorylates a plethora of downstream targets, including KAP-1 on […]. KAP-1 phosphorylation occurs shortly in response to DSBs and mediates global chromatin relaxation, which facilitates DSB repair. To screen for small molecules that will compensate for the loss of ATM in cells derived from A-T patients, we monitored KAP-1 phosphorylation as a readout for ATM-like activity using an AlphaLISA assay. […]
row,Compound,Potency
1,CC(=O)c1c(O)c(C)c(O)c(Cc2c(O)c3c(c(C(=O)/C=C/c4ccccc4)c2O)OC(C)(C)C=C3)c1O,10 µM (active)
